The nature of assay [1]: NCI Yeast Anticancer Drug Screen. Data for the rad50 strain (AID 155).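 Further: 0% = growth of vehicle-only cultures of the same strain.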 The note with it: S. cerevisiae rad50 strain growth inhibition; at 50.0 µM; active compounds read high. Summed up: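 Genetically altered yeast (DNA repair pathway); compound treatment; growth inhibition vs vehicle ctrl.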
The nature of assay [2]: NCI Yeast Anticancer Drug Screen. Data for the mec2-1 strain (AID 157). To be noted: S. cerevisiae mec2-1 strain, at 50.0 µM, active compounds read high. Summed up:
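Strain: mec2-1 (DNA repair/cell cycle alteration). Compound exposure, then growth measured; inhibition expressed relative to vehicle.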

Assay [3] can be described thus: NCI Yeast Anticancer Drug Screen. Data for the sgs1 mgt1 strain (AID 161).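 Further: 0% = growth of cultures given vehicle only.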 To be noted: S. cerevisiae sgs1 mgt1 strain, at 50.0 µM, active compounds read high. A digest of the protocol: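 Read-out: growth inhibition vs vehicle controls. Cells: mutant yeast strain deficient in DNA damage repair.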
A short description of assay [4]: NCI Yeast Anticancer Drug Screen. Data for the cln2 rad14 strain (AID 165).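 Further: 0% = growth equal to vehicle treated cultures.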 To be noted: S. cerevisiae cln2 rad14 strain, at 50.0 µM, active compounds read high. A digest of the protocol: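 Compounds are applied to the cln2 rad14 yeast strain, and growth is then compared with that of vehicle-treated cultures to give inhibition.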
The nature of assay [5]: NCI Yeast Anticancer Drug Screen. Data for the bub3 strain (AID 167). To be noted: S. cerevisiae bub3 mutant strain, at 50.0 µM, active compounds read high. Summed up:
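Yeast carrying a defined mutation is treated with each compound, and growth is compared with that of vehicle-exposed cells to give inhibition.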

The nature of assay [6]: NCI Yeast Anticancer Drug Screen. Data for the mlh1 rad18 strain (AID 175). The note with it: S. cerevisiae mlh1 rad18 strain growth inhibition; at 50.0 µM; active compounds read high. Summed up: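 Read-out is yeast growth inhibition, calculated against vehicle-only controls. The compound was applied to a strain engineered with DNA damage repair alterations.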

About 79,000 compounds went through this panel and 15% of them were active in at least one assay; those are over-represented in the sample as a whole. A number with no mark means an inactive call. Calls of active or inactive are those of the source. No stated cut-off is given here; in the data, active means growth inhibition above about 70%; inactive means the rest. Where a SMILES comes first, the peptide text is derived from it. The star is where a group is joined. Cbz = O=C(OCc1ccccc1)*; Boc = CC(C)(C)OC(=O)*; OSu = O=C1CCC(=O)N1O*; Bn = c1ccc(C*)cc1

`CCCNc1nnnn1CCC`: the growth inhibition is 3.15% in assay [1]; 5.05% in assay [2]; -0.4% in assay [3]; 4.25% in assay [4]; 10.9% in assay [5]; -0.05% in assay [6].
Consider `Fc1ccc(C2=NOC3COC4C=CC=CC4OCC23)cc1` (stereo unspecified), for which the growth inhibition in assay [1] is -29.2%; in assay [2], -34.9%; in assay [3], -22.9%; in assay [4], -9.15%; in assay [5], -45.1%; in assay [6], -42.2%.
Take `C/C(=N\NS(=O)(=O)c1ccc([N+](=O)[O-])cc1)c1ccc[n+]([O-])n1`: the growth inhibition was -19.2% in assay [1]; -18.6% in assay [2]; -13.6% in assay [3]; -2.75% in assay [4]; 2.15% in assay [5]; -34% in assay [6].
Regarding `COc1cccc(-c2nc(-c3cnccn3)n(C3OC(CO)C(O)C3O)n2)c1` (stereo unspecified), the growth inhibition in assay [1] was -16.4%; in assay [2], -22.4%; in assay [3], -12.8%; in assay [4], 11.6%; in assay [5], -45%; in assay [6] it was -22.6%.
In the case of `Cn1[nH]c(=O)c2ncccc2c1=O`, the growth inhibition was -4.7% in assay [1]; -10.1% in assay [2]; -13.5% in assay [3]; -87.8% in assay [4]; -10.3% in assay [5]; 4.95% in assay [6].
Consider `CCN(CC)CCCNc1ncc(C)c2[nH]c3ccncc3c12`, for which the growth inhibition is 2.9% in assay [1]; 22.6% in assay [2]; 0.4% in assay [3]; -9.1% in assay [4]; -0.25% in assay [5]; 12.1% in assay [6].
In the case of `C[C@@H]1S[C@H](c2c(F)cccc2Cl)n2c1nc1ccccc12`, the growth inhibition was 78.7% (active) in assay [1]; 82.7% (active) in assay [2]; 86.6% (active) in assay [3]; 82.2% (active) in assay [4]; 68.2% in assay [5]; 78.1% (active) in assay [6].
For the compound `Nc1ccnc(=O)[nH]1`, the growth inhibition in assay [1] is -3.5%; in assay [2], -11.7%; in assay [3], -18.8%; in assay [4] it was -20.8%; in assay [5], 3.3%; in assay [6] it was -36.8%.
Take `CCOC(=O)CCC1(C)OCC(O)CO1` (stereo unspecified) (tested in a mixture with another compound): the growth inhibition in assay [1] was -11.1%; in assay [2] it was -5.25%; in assay [3], -5.6%; in assay [4], -2.85%; in assay [5], -16.6%; in assay [6], -25.8%.
For `c1cc(OCC2CO2)ccc1OCC1CO1` (stereo unspecified), the growth inhibition is 41% in assay [1]; 19.9% in assay [2]; 33.1% in assay [3]; -24.9% in assay [4]; 8.8% in assay [5]; 49.4% in assay [6].
For the compound `CN(C)N=Nc1cccc(Cl)c1`, the growth inhibition is 25.9% in assay [1]; 0.6% in assay [2]; 10.3% in assay [3]; 16.2% in assay [4]; 8.8% in assay [5]; 14.2% in assay [6].
For `NNC(=S)N/N=C/c1ccco1`, the growth inhibition in assay [1] was -9.6%; in assay [2], -9.7%; in assay [3] it was -29.4%; in assay [4], -19.2%; in assay [5], -8.7%; in assay [6] it was -14.2%.
`CC(C)(C)OC(=O)NC(Cc1ccc(OCc2ccccc2)cc1)C(=O)NC(CCCCNC(=O)OCc1ccccc1)C(=O)NC(CCCCNC(=O)OCc1ccccc1)C(=O)ON1C(=O)CCC1=O` (stereo unspecified) (Boc-Tyr(Bn)-Lys(Cbz)-Lys(Cbz)-OSu; configuration not given here): the growth inhibition in assay [1] is -1.85%; in assay [2] it was 2.95%; in assay [3], 6.6%; in assay [4], 6.15%; in assay [5], 8.6%; in assay [6], 16.5%.
Regarding `N#CCCN(Cc1ccccc1)CN1C(=O)c2ccccc2C1=O`, the growth inhibition in assay [1] is 8.75%; in assay [2], 5.5%; in assay [3], 12.1%; in assay [4], 17.9%; in assay [5], 6.4%; in assay [6], -10.3%.
On to `CC(=O)NC1C(=O)N(c2ccccc2)N=C1C` (stereo unspecified), for which the growth inhibition is 15.6% in assay [1]; -6.05% in assay [2]; -0.7% in assay [3]; 22.6% in assay [4]; -6.5% in assay [5]; 9.85% in assay [6].
Regarding `CNC(=S)NNC1=NCCCCN1`, the growth inhibition in assay [1] is -41.2%; in assay [2], -20%; in assay [3], -16.1%; in assay [4], 3.9%; in assay [5] it was 2.1%; in assay [6], -16.1%.
As for `O=c1[nH]nc(Sc2ccccc2)c2nncn12`, the growth inhibition is 15.7% in assay [1]; -1.05% in assay [2]; -5.45% in assay [3]; -16.6% in assay [4]; -4.7% in assay [5]; 24.6% in assay [6].
With `Nc1cc(N)[nH]c(=S)n1`, the growth inhibition is 16.8% in assay [1]; 10.2% in assay [2]; 13.9% in assay [3]; -10.9% in assay [4]; -3.95% in assay [5]; -2.35% in assay [6].
Turning to `CCNC1C2(CCCCC2)NC(=O)C12CCCCC2` (stereo unspecified), the growth inhibition is -43.4% in assay [1]; -10.9% in assay [2]; -1.1% in assay [3]; 12.1% in assay [4]; -7.05% in assay [5]; 2.65% in assay [6].
With `Cc1ccc(S(=O)(=O)N/N=C/c2ccsc2)cc1`, the growth inhibition in assay [1] is 20.6%; in assay [2], 13.3%; in assay [3], 27.9%; in assay [4] it was 18.8%; in assay [5] it was 23%; in assay [6] it was 33%.
With `CC(=O)[CH-]C(=O)c1ccccc1.CC(=O)[CH-]C(=O)c1ccccc1.CCCCCCCCCCCCCCCCCC(=O)[O-].CCCCCCCCCCCCCCCCCC(=O)[O-].[Ti+4]`, the growth inhibition was 11.2% in assay [1]; -11.2% in assay [2]; -6.55% in assay [3]; -9.7% in assay [4]; 2% in assay [5]; -0.45% in assay [6].
